The panel holds about 83,000 compounds, 20% with a hit somewhere; the sample as a whole holds those more often.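 Negative percent growth values reflect cell death: -40 means 40% of the cells present at the start died, and -100 means all died.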 Activity calls are given as the source filed them. The calls were made as follows: active = growth percent below 10; inactive = the rest.
Tests used:
Test in all cases: NCI-60 one-dose screen, 48 h (100 = growth as untreated, 0 = no growth, -100 = all killed)
Details in all cases: 10 µM unless noted
SK-MEL-2 melanoma = test system: SK-MEL-2 melanoma
EKVX NSCLC = test system: EKVX NSCLC
SN12C renal = test system: SN12C renal
UO-31 renal = test system: UO-31 renal
TK-10 renal = test system: TK-10 renal
ACHN renal = test system: ACHN renal
CAKI-1 renal = test system: CAKI-1 renal
A498 renal = test system: A498 renal
CCRF-CEM leukemia = test system: CCRF-CEM leukemia
MOLT-4 leukemia = test system: MOLT-4 leukemia

Measured: growth

CC1(C)C(=O)/C(=C\c2cccnc2)C[C@]2(C)[C@H]3CC[C@@H]4[C@@H](C(=O)/C=C/c5ccncc5)CC[C@@]4(C)[C@]3(C)CC[C@@H]12
inactive: EKVX NSCLC 50.4% | TK-10 renal 65.6% | CAKI-1 renal 28.4% | A498 renal 47.3%
active: SK-MEL-2 melanoma -3.01% | SN12C renal 8.09% | UO-31 renal -94.5% | ACHN renal -78.8% | CCRF-CEM leukemia 8.73% | MOLT-4 leukemia 8.03%

COc1ccc2[nH]cc(-c3nc(-c4c[nH]c5ncccc45)cs3)c2c1
active: CAKI-1 renal 4.05% | MOLT-4 leukemia 8.76%
inactive: SK-MEL-2 melanoma 32.9% | EKVX NSCLC 64.4% | SN12C renal 53.2% | UO-31 renal 15.1% | TK-10 renal 31.9% | ACHN renal 19.8% | A498 renal 10.9% | CCRF-CEM leukemia 28.3%

Cc1cccc2c1NC(=O)[C@@]21[C@H](C(=O)c2ccccc2)[C@]2(C(=O)Nc3ccccc32)[C@H]2CCCN21
inactive: SK-MEL-2 melanoma 18.1% [100 µM] | EKVX NSCLC 30.6% [100 µM] | SN12C renal 10.3% [100 µM] | UO-31 renal 30.5% [100 µM] | TK-10 renal 39% [100 µM] | CAKI-1 renal 11.6% [100 µM] | A498 renal 39.8% [100 µM] | MOLT-4 leukemia 12.3% [100 µM]
active: ACHN renal 5.91% [100 µM] | CCRF-CEM leukemia 5.86% [100 µM]

CC(=O)O[C@@H]1CCN2C(=O)N(C)c3ccccc3[C@@H]2C1
inactive: SK-MEL-2 melanoma 102% | EKVX NSCLC 114% | SN12C renal 98.9% | UO-31 renal 94.5% | TK-10 renal 99.6% | ACHN renal 98.6% | CAKI-1 renal 95.3% | A498 renal 114% | CCRF-CEM leukemia 105% | MOLT-4 leukemia 99.6%

C[C@@H](Oc1ccc(C(=O)NS(=O)(=O)C(C)(C)C)cc1C(F)(F)F)c1ccc(Oc2ccccc2)cn1
active: A498 renal -0.737%
inactive: SK-MEL-2 melanoma 38.2% | EKVX NSCLC 65% | SN12C renal 61.2% | UO-31 renal 58.8% | TK-10 renal 79.1% | ACHN renal 61.8% | CAKI-1 renal 38.8% | CCRF-CEM leukemia 25.9% | MOLT-4 leukemia 57.3%

Cn1cc(-c2nc(-c3cn(C)c4ncccc34)cs2)c2cc(F)ccc21
inactive: SK-MEL-2 melanoma 31.1% | EKVX NSCLC 55.3% | SN12C renal 46% | UO-31 renal 51.1% | TK-10 renal 46.3% | ACHN renal 47.4% | CAKI-1 renal 20.8% | A498 renal 44.8% | CCRF-CEM leukemia 40% | MOLT-4 leukemia 35.6%

O=C(/C=C/c1ccc2ccccc2c1)Nc1ncc(Cc2ccccc2)s1
inactive: SK-MEL-2 melanoma 98.1% | EKVX NSCLC 71.4% | SN12C renal 43.9% | UO-31 renal 43.5% | TK-10 renal 22.6% | CAKI-1 renal 45.1% | A498 renal 86.2% | CCRF-CEM leukemia 49.2% | MOLT-4 leukemia 65.8%
active: ACHN renal 6.83%

COc1ccc(-n2c(/C=C/c3ccc(O)c(OC)c3)cc(/C=C/c3ccc(O)c(OC)c3)nc2=O)cc1
inactive: SK-MEL-2 melanoma 84.9% | EKVX NSCLC 56.7% | SN12C renal 66.6% | UO-31 renal 47.8% | TK-10 renal 104% | ACHN renal 69.5% | CAKI-1 renal 87.4% | CCRF-CEM leukemia 15.2% | MOLT-4 leukemia 17.2%

O=C(O[C@@H]1Cc2c(O)cc(O)cc2O[C@@H]1c1cc(O)c(O)c(O)c1)c1cc(O)c2c(c1)OCO2
inactive: SK-MEL-2 melanoma 102% | EKVX NSCLC 102% | SN12C renal 98.6% | UO-31 renal 92.2% | TK-10 renal 88.4% | ACHN renal 112% | CAKI-1 renal 94.4% | CCRF-CEM leukemia 93% | MOLT-4 leukemia 81.5%

Nc1nc(Br)nc2c1ncn2C1CC(O)C(CO)O1 (configuration not stated)
inactive: SK-MEL-2 melanoma 102% | EKVX NSCLC 71% | SN12C renal 52.1% | UO-31 renal 34.1% | TK-10 renal 71.2% | ACHN renal 29.8% | CAKI-1 renal 50.9% | CCRF-CEM leukemia 27.4% | MOLT-4 leukemia 27.7%

CC(C)(C)c1nc(-c2ccc(O)c(O)c2)cs1
inactive: SK-MEL-2 melanoma 93.3% | EKVX NSCLC 88.9% | SN12C renal 59.5% | UO-31 renal 39.5% | TK-10 renal 89.2% | ACHN renal 50% | CAKI-1 renal 54.8% | CCRF-CEM leukemia 26.4% | MOLT-4 leukemia 44.1%

Cn1cc(-c2csc(-c3cn(C(=O)OC(C)(C)C)c4ccccc34)n2)c2cccnc21
inactive: SK-MEL-2 melanoma 66.3% | EKVX NSCLC 72.3% | SN12C renal 87.6% | UO-31 renal 73.7% | TK-10 renal 102% | ACHN renal 77.5% | CAKI-1 renal 58.7% | A498 renal 79.7% | CCRF-CEM leukemia 56.8% | MOLT-4 leukemia 50%

Oc1ccc(CCC2CCCC(CCc3ccc(OCCF)cc3)N2)cc1 (configuration not stated)
inactive: SK-MEL-2 melanoma 104% | EKVX NSCLC 105% | SN12C renal 89.6% | UO-31 renal 72% | TK-10 renal 96.7% | ACHN renal 99.8% | CAKI-1 renal 89.2% | CCRF-CEM leukemia 88.3% | MOLT-4 leukemia 76.2%

COc1ccc(/C=C/C(=O)NCCO)cc1
inactive: SK-MEL-2 melanoma 103% | EKVX NSCLC 98.7% | SN12C renal 108% | UO-31 renal 84.6% | TK-10 renal 92% | ACHN renal 101% | CAKI-1 renal 90.8% | CCRF-CEM leukemia 104% | MOLT-4 leukemia 101%

O=C(O)c1cccc2c1Cc1cc([N+](=O)[O-])ccc1-2
inactive: SK-MEL-2 melanoma 102% | EKVX NSCLC 61.9% | SN12C renal 103% | UO-31 renal 103% | TK-10 renal 123% | ACHN renal 102% | CAKI-1 renal 89.5% | A498 renal 93.1% | MOLT-4 leukemia 94%

COc1cc2nc(Cl)nc(Nc3cccc(C(=O)/C=C/c4ccccc4)c3)c2cc1OC
inactive: SK-MEL-2 melanoma 86.8% | EKVX NSCLC 81.5% | SN12C renal 59.5% | UO-31 renal 50.8% | TK-10 renal 143% | ACHN renal 13.7% | CAKI-1 renal 48.4% | CCRF-CEM leukemia 28.9% | MOLT-4 leukemia 34.5%

Reference: PubChem BioAssay (NCI)
